# Biological target: CD40
# Assay: pooled miR-30 sensor sort-seq; sequence = guide strand
# Conditions: shRNA
# Also: reference of the scale not given here.
row,Sequence,sensor-assay potency score (higher = more potent)
1,TCCGTTTCAGTGAACTCTGTGC,-0.4
2,TTCTTCACAGGTGCAGATGGTG,-0.762
3,TACAGTGCCAGCCTTCTTCACA,-1.17
4,TGGTTCTGGATGGACAGCGGTC,-1.56
5,TTTTTCTCTGCATGCAGTGGGT,-0.914
6,TCTCCTGCACTGGAGCAGCAGT,-1.54
7,TATTGGTTGGCTTCTTGGCCAC,-0.723
8,TTGGTCTCACAGCTTGTCCAAG,-1.27
9,TTCCGTTTCAGTGAACTCTGTG,0.749
10,TATTAGGTACTGTTTTTCTCTG,-0.885
11,TTTCAGTGAACTCTGTGCAGTC,0.172
12,AAGAACAGCACTGACTGTTTAT,-1.08
13,TTCTGAGGTGCCCTTCTGCTGG,-1.42
14,TCACTCACCAGTTTCTGTCCTG,0.175
15,TTTTCTCTGCATGCAGTGGGTG,-0.932
16,ATTAGGTACTGTTTTTCTCTGC,-0.104
17,TGTAGCAATCTGCTTGACCCCA,-0.6
18,TTGGCATCCATGTAAAGTCTCC,-0.501
19,TTTGATAAAGACCAGCACCAAG,-1.36
20,TGACTGTTTATTAGGTACTGTT,-0.925
21,ACAAAGAACAGCACTGACTGTT,0.0373
22,TAGCAATCTGCTTGACCCCAAA,-1.28
23,AACCCCTGTAGCAATCTGCTTG,-0.675

# Biological target: CD48
# Assay: as above
# Conditions: shRNA
row,Sequence,sensor-assay potency score (higher = more potent)
1,TTGGATTCAAAGTACTTAGATT,-1.05
2,TAATGTTGTCACAATTTTGGGT,0.114
3,TTGTTTGTAGTTCTCAGGCAGG,-0.932
4,TAATTCAGCAGCATGCTTCTGG,0.539
5,TTCTATCTTCTCAATTTTGATG,-0.753
6,TACAGGGTCAAGCACTTGCAGC,-1.55
7,TATACAGTCTCTGTCCTGGTGA,-0.4
8,TACTAGAAAACAACAAAGGGAT,-0.0806
9,TATCACACATGACAGTTTCAAA,-1.19
10,TTGCTGCTCACAGAATTGCTGA,-0.332
11,TTCTACAATCTTCTGGTCGAAA,-0.694
12,TTCTTGCTCATTCCCAGTCTTT,-1.11
13,TTAGATTTTCTGGAATCCCATT,-1.01
14,TTCAAGCACACTGTTCTGGAGC,-0.656
15,TCCCATTCTACAATCTTCTGGT,-0.143
